{"source": "paper PMC11447256", "key": {"[1]": {"molecular_target": "Large ribosomal subunit protein uL15 (UniProt P46776)", "test": "cross-linking mass spectrometry"}, "[2]": {"molecular_target": "Large ribosomal subunit protein eL20 (UniProt Q02543)", "test": "cross-link between two proteins; cross-linking mass spectrometry"}, "[3]": {"molecular_target": "Large ribosomal subunit protein eL36 (UniProt Q9Y3U8)", "test": "cross-link between two proteins; cross-linking mass spectrometry"}, "[4]": {"molecular_target": "Small ribosomal subunit protein uS8 (UniProt P62244)", "test": "cross-link between two proteins; cross-linking mass spectrometry"}, "[5]": {"molecular_target": "Large ribosomal subunit protein eL19 (UniProt P84098)", "test": "cross-link between two proteins; cross-linking mass spectrometry"}, "[6]": {"molecular_target": "Large ribosomal subunit protein eL6 (UniProt Q02878)", "test": "cross-linking mass spectrometry"}, "[7]": {"molecular_target": "Large ribosomal subunit protein eL43 (UniProt P61513)", "test": "cross-link between two proteins; cross-linking mass spectrometry"}, "[8]": {"molecular_target": "Eukaryotic translation initiation factor 3 subunit B (UniProt P55884)", "test": "cross-linking mass spectrometry"}, "[9]": {"molecular_target": "Large ribosomal subunit protein uL13 (UniProt P40429)", "test": "cross-linking mass spectrometry"}, "Histone H2A type 2-B": {"molecular_target": "Histone H2A type 2-B (UniProt Q8IUE6)", "test": "cross-linking mass spectrometry"}, "[10]": {"molecular_target": "Small ribosomal subunit protein eS24 (UniProt P62847)", "test": "cross-link between two proteins; cross-linking mass spectrometry"}, "[11]": {"molecular_target": "Large ribosomal subunit protein eL8 (UniProt P62424)", "test": "cross-linking mass spectrometry"}, "Nucleolar protein 16": {"molecular_target": "Nucleolar protein 16 (UniProt Q9Y3C1)", "test": "cross-linking mass spectrometry"}, "[12]": {"molecular_target": "Large ribosomal subunit protein eL31 (UniProt P62899)", "test": "cross-link between two proteins; cross-linking mass spectrometry"}, "[13]": {"molecular_target": "Small ribosomal subunit protein uS5 (UniProt P15880)", "test": "cross-link between two proteins; cross-linking mass spectrometry"}, "[14]": {"molecular_target": "Small ribosomal subunit protein uS4 (UniProt P46781)", "test": "cross-linking mass spectrometry"}, "[15]": {"molecular_target": "Small ribosomal subunit protein uS9 (UniProt P62249)", "test": "cross-linking mass spectrometry"}}, "data": [{"substance": "Large ribosomal subunit protein uL13, P40429", "values": [{"measurement": "listed as a hit", "setting": "[1]", "value": "yes"}, {"measurement": "listed as a hit", "setting": "[2]", "value": "yes"}]}, {"substance": "Large ribosomal subunit protein uL1, P62906", "values": [{"measurement": "listed as a hit", "setting": "[3]", "value": "yes"}]}, {"substance": "Small ribosomal subunit protein uS5, P15880", "values": [{"measurement": "listed as a hit", "setting": "[4]", "value": "yes"}]}, {"substance": "Large ribosomal subunit protein eL43, P61513", "values": [{"measurement": "listed as a hit", "setting": "[5]", "value": "yes"}]}, {"substance": "Large ribosomal subunit protein uL30, P18124", "values": [{"measurement": "listed as a hit", "setting": "[6]", "value": "yes"}]}, {"substance": "Large ribosomal subunit protein eL34, P49207", "values": [{"measurement": "listed as a hit", "setting": "[7]", "value": "yes"}]}, {"substance": "Small ribosomal subunit protein uS4, P46781", "values": [{"measurement": "listed as a hit", "setting": "[8]", "value": "yes"}]}, {"substance": "Large ribosomal subunit protein uL16, P27635", "values": [{"measurement": "listed as a hit", "setting": "[9]", "value": "yes"}, {"measurement": "listed as a hit", "setting": "[1]", "value": "yes"}]}, {"substance": "Histone H3.1, P68431", "values": [{"measurement": "listed as a hit", "setting": "Histone H2A type 2-B", "value": "yes"}]}, {"substance": "Small ribosomal subunit protein uS17, P62280", "values": [{"measurement": "listed as a hit", "setting": "[10]", "value": "yes"}]}, {"substance": "Large ribosomal subunit protein eL13, P26373", "values": [{"measurement": "listed as a hit", "setting": "[11]", "value": "yes"}, {"measurement": "listed as a hit", "setting": "Nucleolar protein 16", "value": "yes"}]}, {"substance": "Large ribosomal subunit protein uL3, P39023", "values": [{"measurement": "listed as a hit", "setting": "[9]", "value": "yes"}, {"measurement": "listed as a hit", "setting": "[12]", "value": "yes"}]}, {"substance": "Small ribosomal subunit protein uS2, P08865", "values": [{"measurement": "listed as a hit", "setting": "[13]", "value": "yes"}]}, {"substance": "Large ribosomal subunit protein eL30, P62888", "values": [{"measurement": "listed as a hit", "setting": "[5]", "value": "yes"}]}, {"substance": "Small ribosomal subunit protein uS3, P23396", "values": [{"measurement": "listed as a hit", "setting": "[14]", "value": "yes"}, {"measurement": "listed as a hit", "setting": "[15]", "value": "yes"}]}]}
